According to PubChem BioAssay (NCI):
Compounds without any hit were thinned out: in the full panel of roughly 83,000, 20% have a hit.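 Method: cells in 96-well plates; compound added at one concentration; 48 h incubation; percent growth measured; values under 10 scored active.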 Values without a mark were called inactive. The source made the active and inactive calls.

System: HCT-116 colon
Assay: NCI-60 one-dose screen, 48 h (100 = growth as untreated, 0 = no growth, -100 = all killed)
Settings: 10 µM unless noted

Row | SMILES | growth
1 | O=[N+]([O-])c1cc([N+](=O)[O-])c(C(F)(F)F)cc1NN=C(c1ccc(O)cc1)c1ccc(O)cc1 | -82.4% (active)
2 | O=C(COc1cccc(/C=C2\Oc3ccccc3C2=O)c1)c1ccc([N+](=O)[O-])cc1 | 92.2%
3 | COc1cc(NCc2cn(-c3ccc(C(=O)O)cc3)nc2-c2ccc(C(=O)O)cc2)cc(OC)c1OC | 97.5%
4 | COc1ncc(-c2ccc3nccc(C#CCCCCC(=O)NO)c3c2)cc1NS(=O)(=O)c1ccc(F)cc1F | -50.3% (active)
5 | O=C(O)CSCc1nnc2n(Cc3ccccc3)c(=O)c3c4c(sc3n12)CCCC4 | 144%
6 | C[C@]12CCc3nc(Nc4ccccc4)sc3C1=CC[C@@H]1[C@@H]2CC[C@]2(C)/C(=N/NC(N)=S)CC[C@@H]12 | -46.2% (active)
7 | C=C(C)C1CCC2(C(=O)O)CCC3(C)C(CCC4C5(C)CCC(OC(=O)NCc6ccccc6)C(C)(C)C5CCC43C)C12 (configuration not stated) | 18%
8 | CC(C)=CCC[C@](C)(O)[C@H]1CC[C@]2(C)[C@@H]1CC[C@@H]1[C@@]3(C)CC/C(=N/O)C(C)(C)[C@@H]3CC[C@]12C | -9.52% [100 µM] (active)
9 | N#CC1C(=O)NC(c2ccccc2[N+](=O)[O-])c2sc3c(F)cccc3c21 (configuration not stated) | 11%
10 | Brc1ccc(-c2nnc3c4[nH]ccc4ncn23)cc1 | 86.4%
11 | CCCCCCCCCCCCNC(=S)N/N=C/c1ccccc1O | 62.2%
12 | CC1(C)CC[C@]2(C(=O)O)CC[C@]3(C)[C@H](CC[C@@H]4[C@@]5(C)CCC(=O)C(C)(C)[C@@H]5CC[C@]43C)[C@H]2[C@H]1OC(=O)C(F)(F)F | -66.3% [100 µM] (active)
